# A selection: hits, their analogues and other compounds. The true share with any hit is near 21%.
# Shiga inhibitor = Shiga toxin inhibition. 290,000 tested, 9.2% active. Vero cells, Shiga toxin protein synthesis inhibition reporter. inhibition, % at 38.7 µM; in the data active = inhibition mostly above about 28%, no sharp cut-off; inactive = mostly below about 43%; note: 0% is about no effect
# Pf growth 96h = P. falciparum growth inhibition at 96 hours. P. falciparum luciferase reporter growth, 96 h. Potency, µM (titrated, usually from 28.7 µM), without a hit: top-dose activity change, negative = inhibition, hits mostly inhibitors. 320,000 tested, 6.9% active; note: potency is the fitted concentration of half-maximal effect; % is set by controls: 0 for no effect and ±100 for the full control effect
#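 P. falciparum expressing integrated firefly luciferase, in erythrocytes at 2% hematocrit, 0.05% parasitemia, incubated with compounds 96 h at 37 C, 5% CO2. Growth inhibition read as loss of luminescence; two-generation exposure targets delayed-death apicoplast inhibitors.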
# Pf growth 48h = inhibits P. falciparum growth in the first generation, 48 h | P. falciparum luciferase growth in erythrocytes, 48 h | Potency, µM (highest dose often 28.7 µM), for inactives: at the highest dose activity change, negative = inhibition, actives largely listed as inhibitors | 310,000 tested, 5.9% active | AID 504832; note: potency is the fitted concentration of half-maximal effect; % is set by controls: 0 for no effect and ±100 for the full control effect
#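 Luciferase-expressing parasites in RBCs, 2% Hct / 0.1% parasitemia final; RPMI 1640 + 0.5% Albumax; 37 C, 5% CO2, one generation; luminescence read-out, lower signal = inhibition.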
# HCMV inh = inhibitors of human cytomegalovirus; HFF cells, HCMV-luciferase reporter, 72 h; stronger effect = lower value; activity change, negative = inhibition, % at 57.5 µM; 410,000 tested, 4.5% active; AID 1259415; in the data active = activity change below about -60%; inconclusive = no clear call, values can overlap the other calls; inactive = above about -39%; note: % is set by controls: 0 for no effect and ±100 for the full control effect
#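 Compounds were evaluated in HFFs infected with an HCMV luciferase reporter virus (MOI 1 PFU/cell). Luciferase in lysates collected 72 h post infection served as the replication measure.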
# HCV inh = HCV inhibition; Huh7.5.1 HCVcc-Cre infection, luciferase reporter, 44 h; Potency, µM (top dose mostly 41.8 µM), inactives show at the highest dose activity change, negative = inhibition, hits mostly inhibitors; 340,000 tested, 3.4% active; AID 651820; note: potency is the fitted concentration of half-maximal effect; % is set by controls: 0 for no effect and ±100 for the full control effect
#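 A cell-based infection assay in which seeded cells (1,000 per well) receive test compound after 4 h, are inoculated with HCVcc-Cre at approximately 0.5 moi, and are incubated 44 h before luminescence detection.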
# Cycloheximide cs = affects cycloheximide protein synthesis inhibition readout, counter-screen. cell reporter, cycloheximide protein synthesis inhibition counterscreen. max response, %. 300,000 tested, 12% active. AID 2314; in the data active = max response mostly above about 13%, no sharp cut-off; inactive = mostly below about 14%; note: read at 38.3 µM for the half of the compounds with a filed dose; 0% is about no effect
# * marks the source's active call; other numbers are inactive results; ? = inconclusive; · = no result shown; ! = not active in a repeat; [ ] = dose if it differs, or a comment. Unless noted, calls come from the whole dose curve; as a rule, active = well fitted inhibition curve with a large enough effect; inconclusive = small, poorly fitted or top-dose-only effect, or another doubt; inactive = no such curve, though single readings can be large or run the other way.
SMILES,Shiga inhibitor,Pf growth 96h,Pf growth 48h,HCMV inh,HCV inh,Cycloheximide cs
Clc1ccc(-n2ncc3c(NCCCn4ccnc4)ncnc32)cc1,35.4*,·,·,41.1,11.2µM*,21.3*
CCn1cc(C2=NOC(C(=O)Nc3c(C)nn(Cc4ccc(F)cc4)c3C)C2)c(C)n1 (stereo not given),0.9,-9.6%,-16.9%,-19.2,?,-1.8
COC(=O)c1ccccc1Sc1ncnc2onc(C)c12,-3.8,?,1.8%,-23.4,?,-9.1
O=C(Nc1cccc(Cl)c1)C1CCN(C(=O)c2cccs2)CC1,-1.7,231.2%,-8.7%,-0.3,-7.6%,-7.1
CN(C)c1cccc(C(=O)NCC2CCCO2)c1 (stereo not given),41.5*,-10.5%,49.7%,44.1,11.1%,14.3
COc1ccc(S[C@]2(c3nc(C)no3)CC(=O)N(C(=O)c3ccccc3)[C@@H]2c2ccc(OC)cc2)cc1,·,·,·,-8.6,·,·
Nc1cc(Cl)ccc1C(=O)OCC(=O)NC1CCCCCCC1,·,-28.6%,?,0.0,-3.7%,·
CCn1c(O)c(/C=N/NC(=O)c2ccccc2)c(=O)[nH]c1=S,44.2*,58.2%,?,-63.4*,12.0%,31.4*
CCCn1ncc(CN2CCC(C(=O)Nc3cccc(-c4cccc(F)c4)c3)CC2)c1C,-10.4,?,7.38µM*,-65.3*,?,-5.2
Cc1ccccc1N/C(SCc1ccc(Cl)cc1)=C(/C#N)C(=O)NCc1ccco1,112.2*,?,?,-0.1,-26.4%,40.8*
CCN(CC)c1ccc(NC(=O)CN(C)Cc2cccs2)cc1,23.5,0.0%,?,-34.3,-7.9%,9.7
O=C1[C@@H]2[C@@H]3C[C@@H]([C@H]4ON=C(c5ccc(Cl)cc5Cl)[C@@H]34)[C@@H]2C(=O)N1C1CCCCC1,-9.0,?,-10.2%,?,?,30.9*
COc1cc(C2CC(c3cccnc3)=NN2c2ccc(F)cc2)cc(OC)c1OC (stereo not given),3.4,?,?,148.5,4.6%,-1.2
CC(C)CCN(C(=O)C1CSC2(C)CCC(=O)N12)c1c(N)n(Cc2ccccc2)c(=O)[nH]c1=O (stereo not given),·,2.2%,?,-2.2,11.3%,·
COCCNC(=O)Cn1cc(/C=C(\C#N)C(=O)NC2CCCC2)c2ccccc21,·,10.4µM*,4.4%,-11.1,-0.3%,-1.4
Cc1c(Cl)cccc1-n1nc(C)c2c(C(=O)NCc3ccccc3)cc(C3CC3)nc21,·,·,·,-5.1,·,·
Nc1ncnc2c1cnn2-c1ccccc1,90.5*!,7.9%,66.3%,12.1,?,28.6*
CCCCC/C=C/C1=CC(=O)C[C@H](c2ccc(OC)cc2)C1,·,?,?,8.4,0.1%,·
Cc1ccc(-n2[nH]c3c4c(ccc3c2=O)C(=O)c2ccccc2C4=O)cc1,-15.5,30.2%,22.7%,-33.1,29.7%,-1.4
O=C1c2ccccc2S(=O)(=O)N1CC(O)COc1ccc(Br)cc1 (stereo not given),33.4,244.4%,-2.5%,?,-0.2%,28.1*
COc1ccc(OC)c(NC(=O)c2sc3nc4c(cc3c2N)CCCCCC4)c1,·,·,·,-5.7,·,·
COc1ccc(CCNC(=O)Cn2cccc2C(=O)c2ccccc2C)cc1OC,-12.2,9.28µM*,-27.4%,18.8,?,0.8
NC(=O)c1sc2nc(-c3ccccc3)ccc2c1N,96.9*,0.0%,?,11.7,8.7%,35.1*
CN(C)CCCCOc1ccc(Br)cc1Cl,28.5,1.8%,?,14.2,10µM*,14.2*
Cc1noc(C(=O)Nc2ccc(C#N)cc2)c1Cl,34.3,167.0%,36.6%,40.3,-8.5%,-1.3
SMILES,Shiga inhibitor,Pf growth 96h,Pf growth 48h,HCMV inh,HCV inh,Cycloheximide cs
Cc1ccc2cccnc2c1NC(=S)NC(=O)c1ccccc1,69.7*,?,?,-9.4,?,26.2*
O=C(NNc1nc(-c2ccc(Br)cc2)cs1)c1ccco1,80.5*,-28.9%,1.65µM*,-10.4,?,31.4*
CC(=O)Nc1ccc(S(=O)(=O)N2CCSC2C(=O)O)cc1 (stereo not given),-5.8,11.7µM*,·,37.1,-2.0%,-1.4
COC(CN(C)C(=O)C1CCCN(S(=O)(=O)c2ccc3c(c2)oc(=O)n3C)C1)OC (stereo not given),7.9,?,7.3%,-30.2,6.8%,-5.4
O=C(c1ccccc1)N1CCN(C2c3cccc4cccc(c34)C2NS(=O)(=O)c2ccccc2)CC1 (stereo not given),-31.0,4.15µM*,6.57µM*,-24.7,?,-2.6
COc1ccc(NC(=O)Cn2c(=O)n(Cc3nc(-c4ccccc4)no3)c(=O)c3ccccc32)cc1Cl,·,·,·,2.5,·,·
O=C(Cc1ccccc1)Nc1ccc(F)cc1,-3.6,38.4%,25.7%,-21.2,10.9%,2.5
O=c1[nH]c(=O)n(Cc2ccco2)c(O)c1C=NC1CC1,12.7,22.6%,5.9%,-8.1,10.3%,-4.6
C/C(=N/NS(=O)(=O)c1ccc(Br)cc1)c1ccc(NC(=O)c2ccc(C)o2)cc1,78.3*,67.4%,42.8%,119.6,-6.3%,48.2*
NC(=O)C1CCN(C(=O)c2ccc3nc(-c4ccccc4)c(-c4ccccc4)nc3c2)CC1,-3.5,?,10.4µM*,19.0,-18.7%,1.2
O=C(N/N=C/c1ccc(O)cc1)c1ccncc1,21.1,5.3%,-7.6%,8.7,23.4%,9.8*
CCC(C)C(NC(=O)c1ccccc1NC(=O)c1ccco1)C(=O)NC1CCCCC1 (stereo not given),12.7,309.9%,9.28µM*,-14.5,-18.4%,-4.0
C=C1C[C@H]2[C@@H]3C=C(C)C4=CC(=O)CC[C@]4(C)[C@H]3CC[C@]2(C)[C@@]1(OC(C)=O)C(C)=O,13.2,?,9.28µM*,-18.2,?,-9.6
COc1ccc([N+](=O)[O-])cc1NC(=O)C1C2C=CC(C2)C1C(=O)O (stereo not given),6.5,-12.0%,6.2%,25.7,10.9%,3.3
CCOc1ccc(CCNC(=O)Cn2nnc(-c3ccccc3Cl)n2)cc1OCC,·,·,·,3.3,·,·
CN(C(=O)c1cc(-c2ccccc2)on1)C1CCCCC1,72.9*,-28.3%,180.0%,32.6,-12.8%,36.6*
COc1ccc(NC(=O)CSc2nccn2C)cc1S(N)(=O)=O,-2.1,5.5%,2.3%,39.7,-7.6%,-6.6
Cc1cc(N2CCCC2=O)ccc1S(=O)(=O)NCCOc1ccccc1,21.4,?,-7.2%,-68.0*,?,1.8
Cc1nn(-c2ccccc2)c(Cl)c1C(=O)N1CCN(C)CC1,-9.3,12.3%,6.3%,-34.4,10.4%,-2.2
O=C(Nc1cc(N2CCCCC2)ncn1)c1ccc(F)cc1,41.0,?,-11.1%,-22.2,13.7%,26.1*
O=C(C[C@H]1C[C@H](C(=O)N2CCCCC2)[C@@]2(CCc3ccccc3)c3[nH]c4cc(-c5ccco5)ccc4c3CCN2C1=O)NCCC1=CCCCC1,·,·,·,·,-7.4%,·
CC(=O)N(\C=C/C=C/C=C1\Sc2ccccc2C1=O)c1ccccc1,114.9*,63.6%,?,4.1,?,59.2*
CCOC(=O)c1ccc(NC(=O)c2nsc3ccccc23)cc1,·,·,·,-77.8*,·,·
C/C(=N\NC(=O)c1cccc(Br)c1)c1cccnc1,50.6*,-28.7%,37.6%,19.8,4.1%,23.5*
O=S(=O)(NC1c2cccc3cccc(c23)C1N1CCN(CCO)CC1)c1ccccc1 (stereo not given),-13.5,-24.0%,14.7µM*,?,?,-5.5
CCC(C)c1ccc(NC(=O)COC(=O)CCNC(=O)c2ccco2)cc1 (stereo not given),·,26.3%,26.1%,0.0,6.8%,·
COC(=O)C1(O)CC(c2ccccc2)C(C(=O)c2ccc(Cl)cc2)N1c1ccccc1 (stereo not given),·,·,·,-77.2*,·,·
CCOC(=O)C1CCC(CN(Cc2c(Cl)cccc2Cl)S(=O)(=O)c2ccc(F)cc2)CC1 (stereo not given),·,·,·,-26.9,·,·
